Data as given in PubChem BioAssay (NCI).
The panel holds about 83,000 compounds, 20% with a hit somewhere; the sample as a whole holds those more often.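 How to read the values: 0–100, growth inhibition (40 = 60% inhibited); 0, no net growth; -100 to 0, cell death (-40 = 40% of starting cells died; -100 = all dead).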 A number with no mark means an inactive call. Active and inactive are the calls of the source. The calls were made as follows: active = growth percent below 10; inactive = the rest.

Assays:
Assay in all cases: NCI-60 one-dose screen, 48 h (100 = growth as untreated, 0 = no growth, -100 = all killed)
Conditions in all cases: 10 µM unless noted
[1] = system: HCT-15 colon
[2] = system: HT29 colon
[3] = system: SNB-75 CNS
[4] = system: SNB-19 CNS
[5] = system: U251 CNS
[6] = system: PC-3 prostate
[7] = system: SK-MEL-5 melanoma
[8] = system: UACC-62 melanoma
[9] = system: LOX IMVI melanoma
[10] = system: SK-MEL-28 melanoma

| SMILES | growth [1] | growth [2] | growth [3] | growth [4] | growth [5] | growth [6] | growth [7] | growth [8] | growth [9] | growth [10] |
| --- | --- | --- | --- | --- | --- | --- | --- | --- | --- | --- |
| CCOc1ccc(NC(=O)CSc2oc(-c3ccccc3)nc2S(=O)(=O)c2ccc(F)cc2)cc1 | 77% | 73.7% | 103% | 88% | 53.4% | 55.7% | 79.7% | 62.8% | 74.1% | 72.6% |
| O=C(Cn1cc(CN2C(=O)c3ccccc3S2(=O)=O)nn1)Nc1nc2ccccc2s1 | 107% | 97.9% | 81.2% | 98.1% | 98.7% | 93.2% | 104% | 97.5% | 92.5% | 106% |
| Nc1c(C(=O)Nc2ccccc2Cl)sc2nc3c(cc12)C(O)CCC3 (stereo not given) | 30.5% | 6.13% (active) | 22.9% | 41.6% | 29.4% | 36.8% | 21.4% | 47.9% | 45.5% | 79.2% |
| O=C(/C=C/c1ccccc1)c1cccc(OCCCOc2cccc(C(=O)/C=C/c3ccccc3)c2)c1 | 57.4% | 52.4% | 93.9% | 85.7% | 64.3% | 82.8% | 100% | 87.3% | 58.1% | 102% |
| CCOC(=O)c1c(C)nc2c(c1N)CC(=O)N2Cc1cc(F)cc(Cl)c1 | 80.5% | 77.1% | 71.6% | 100% | 90.8% | 77.9% | 74.9% | 78% | 96.5% | 105% |
| Cc1ccc(-c2nc(/C=C3/C(=O)Nc4ccccc43)c3ccccn23)cc1 | 26.5% | 42.3% | 88.9% | 99.6% | 85.2% | 78.3% | 82.9% | 84.5% | 77.1% | 133% |
| COc1ccc2c(O)c(/C=C3\N=Nc4ccccc43)oc2c1C[C@@H]1CCNC[C@H]1F | 6.86% (active) | 12.3% | 51.1% | 84.1% | 10.1% | 68.3% | 63.9% | 76% | -82.7% (active) | -70.2% (active) |
| CCCCCCCCn1ccc2cc(NC(=O)CN3CCN(c4nc(C)cc(Cl)n4)CC3)ccc21 | 77.1% | 65.3% | 87% | 102% | 92.8% | 75.6% | 91.1% | 76.4% | 99.6% | 98% |
| N#CC1=C(N)Oc2c(sc3c(F)cccc23)C1c1ccc(F)cc1 (stereo not given) | 26% | 6.86% (active) | 6.01% (active) | 27.3% | 22.2% | 28.7% | 22.3% | 29.2% | 32.2% | 64% |
| COc1cc(NC(C)CCCNC(C)C)c2ncccc2c1OC (stereo not given) | 99.3% | 120% | 87.6% | 93% | 92% | 90.8% | 97.9% | 85% | 83.5% | 108% |
| CCOC(=O)C(=Cc1cccc(Br)c1)C(=O)OCC | 15.1% | 18% | 13.2% | 50.9% | 26.8% | 40.8% | 50.3% | 44.2% | -8.96% (active) | 39.2% |
| CN(C)CCNc1nc2c3cc(Cl)ccc3nn2c2ccccc12 | 41.2% | 21.4% | 83.5% | 41.8% | 49.5% | 46.8% | 56.1% | 73.6% | 25.9% | 96.3% |
| CCO/C=N/C1=C(C#N)C(c2ccc(OC)cc2)c2sc3c(F)cccc3c2O1 (stereo not given) | 21.3% | 7.69% (active) | -8.92% (active) | 24% | 24.7% | 33.3% | -22.9% (active) | 12.2% | 32.2% | 60.4% |
| O=C(NCc1ccccc1)Nc1ccccc1CNc1nc(Nc2ccc(OCCN3CCCC3)cc2)ncc1Cl | 56.6% | 68.4% | 82.4% | 94.3% | 45.5% | 94.5% | 95.2% | 98.6% | 88.8% | 105% |
| Nc1nc(=S)c2ncn(C3OC(COP(=O)(O)O)C(O)C3O)c2[nH]1 (stereo not given) | 9.49% (active) | 7.19% (active) | 47.8% | 96.1% | 47.3% | 29.1% | 69.5% | 14% | 3.07% (active) | 73.5% |
| S=C1CCSC(=S)N1CCCN1C(=S)CCSC1=S | 51.4% | 67.8% | 70% | 89.7% | 83.2% | 69.1% | 91.5% | 50.4% | 38.2% | 86.6% |
| Cc1ccc2c(n1)C(=O)c1[nH]c3ccccc3c1C2=O | 18.8% | 26.6% | -37.8% (active) | 46.9% | 40.9% | 35.3% | -94% (active) | -64.2% (active) | 16.4% | 78.6% |
| COC(C(=O)[C@@H](O)[C@@H](C)O)[C@@H]1Cc2cc3cc(O[C@H]4C[C@@H](O[C@H]5C[C@@H](O)[C@H](O)C(C)O5)[C@H](O)C(C)O4)cc(O)c3c(O)c2C(=O)[C@H]1O[C@H]1C[C@@H](O[C@H]2C[C@@H](O[C@H]3C[C@@H](OC)[C@H](O)C(C)O3)[C@@H](O)C(C)O2)[C@H](O)C(C)O1 (stereo not given in full) | 102% | 34.9% | 35.7% | 40.1% | 26.5% | 42.5% | 14.6% | 0.169% (active) | 17.8% | 30.7% |
| COC(=O)c1cc(-c2ccc(OC)cc2)[nH]c1N/N=C/c1c(Cl)cccc1Cl | 16.4% | -56.5% (active) | -10.6% (active) | 19.1% | 7.09% (active) | 16.2% | -2.73% (active) | 21.3% | 24.2% | 34% |
| Cc1ccc(-n2c(=S)[nH]c3sc4c(c3c2=O)CCC(=O)C4)cc1 | 25% | 55.9% | 28.1% | 30.9% | 36.7% | 41% | 26.7% | 10.3% | 36.3% | 53% |
| CC12CCC3c4ccccc4CCC3(CO1)C2 (stereo not given) | 108% | 100% | 89.7% | 114% | 107% | 88% | 102% | 105% | 101% | 99.9% |
| COc1cnc2c(c1)C(=O)c1c-2n(CCCNCCO)c(=O)c2ccncc12 | 23.1% | 3.25% (active) | 12.1% | 7.52% (active) | 0.604% (active) | 6.97% (active) | -78.4% (active) | -49.1% (active) | -40.5% (active) | -13.1% (active) |
| CC(O)c1cnc(/C=C2\SC(=S)N(Cc3ccccc3)C2=O)s1 (stereo not given) | 83.6% | -8.15% (active) | 85.2% | 97.9% | 54.9% | 34% | 88.8% | 90.3% | 41.2% | 89.3% |
| CCCc1cc(NC)nc(S(=O)(=O)CC)n1 | 104% | 107% | 88.6% | 102% | 107% | 109% | 104% | 93.8% | 103% | 106% |
| COc1ccc(/C=C2\COc3ccc(O)c(O)c3C2=O)cc1 | -19.4% (active) | 42.6% | 44.4% | 42% | 12.8% | 17.7% | -1.8% (active) | 4.68% (active) | -63.9% (active) | 57.4% |
| O=C(O)c1[nH]c(=O)[nH]c(=O)c1[N+](=O)[O-] | 98.8% | 129% | 93.4% | 110% | 104% | 96.7% | 110% | 106% | 105% | 121% |
